# D1 antag: blocks dopamine activation of the human D1 receptor | P21728 | HEK293 TREx D1 cells, calcium flux, dopamine EC80; stronger effect = lower value | activity change, negative = inhibition, % at 10 µM | 3.2% of 360,000 active | AID 504652; in the data active = activity change below about -30%; note: % is set by controls: 0 for no effect and ±100 for the full control effect
#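 Using tetracycline-induced force-coupled D1 Hek293 cells and a calcium dye, signals were followed for 180 s after compound, then for 180 s after EC80 dopamine, to detect inhibitors.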
# TRPV1 ag: agonists of human vanilloid receptor 1 (TRPV1); Q8NER1; 0.19% of 320,000 active; TRPV1-expressing cells, Fluo-8 calcium influx, agonist mode; activation, % at 8.33 µM; AID 540275; in the data active = activation above about 80%; inconclusive = between about 30% and that limit; note: 0% is about no effect
# Target sequence (Q8NER1 whole entry, looked up): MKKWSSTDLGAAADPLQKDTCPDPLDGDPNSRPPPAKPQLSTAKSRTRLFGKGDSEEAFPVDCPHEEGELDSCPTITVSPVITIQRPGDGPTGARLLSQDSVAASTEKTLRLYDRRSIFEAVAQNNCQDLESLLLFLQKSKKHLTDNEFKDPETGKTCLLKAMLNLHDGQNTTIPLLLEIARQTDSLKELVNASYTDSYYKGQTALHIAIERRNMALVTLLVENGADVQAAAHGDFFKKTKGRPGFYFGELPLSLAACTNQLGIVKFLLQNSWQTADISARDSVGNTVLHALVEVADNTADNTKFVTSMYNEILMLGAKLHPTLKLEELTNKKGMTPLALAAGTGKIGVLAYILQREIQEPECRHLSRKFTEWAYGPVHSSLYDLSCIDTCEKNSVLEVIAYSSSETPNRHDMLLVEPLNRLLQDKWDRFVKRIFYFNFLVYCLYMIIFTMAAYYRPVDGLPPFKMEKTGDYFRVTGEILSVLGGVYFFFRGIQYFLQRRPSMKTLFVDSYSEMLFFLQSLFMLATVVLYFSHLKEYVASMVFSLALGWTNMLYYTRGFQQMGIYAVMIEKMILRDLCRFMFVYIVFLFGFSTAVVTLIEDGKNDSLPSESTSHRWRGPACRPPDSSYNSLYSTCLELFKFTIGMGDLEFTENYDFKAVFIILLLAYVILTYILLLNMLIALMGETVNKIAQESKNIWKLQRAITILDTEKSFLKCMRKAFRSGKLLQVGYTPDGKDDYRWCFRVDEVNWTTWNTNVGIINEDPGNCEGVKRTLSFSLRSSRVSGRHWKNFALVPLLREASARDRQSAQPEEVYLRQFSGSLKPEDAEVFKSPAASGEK
#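 TRPV1-expressing cells were cultured overnight at 35.5C and loaded with Fluo-8 calcium dye for 40 to 90 min at room temperature. After a 10 s baseline, compound was added and calcium influx was read kinetically for 3 min (ex 480/em 520 nm).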
# D1 agonist: agonists of human D1 dopamine receptor; P21728; HEK293 T-REx D1 cells, calcium flux, agonist mode; activation, % at 2 µM; 1% of 360,000 active; AID 504660; in the data active = activation above about 30%; note: 0% is about no effect
#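 Tetracycline-induced HEK293 TREx D1 cells, force-coupled to calcium signalling, were dye-loaded with a no-wash calcium kit. Compound was pin-added after a 10 s baseline. Fluorescence was read kinetically at 1 cycle/s for 180 s, with calcium rises flagged as agonism.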
# D1 potentiator: enhances dopamine response at the human D1 receptor; AID 504651; HEK293 TREx D1 cells, calcium flux, dopamine EC20 potentiation; potentiation, % at 10 µM; 0.036% of 360,000 active; in the data active = potentiation above about 30%; note: 0% is about no effect
# TRPV1 PAM: enhances activation of the human vanilloid receptor TRPV1. Q8NER1. TRPV1-expressing cells, Fluo-8 calcium influx, capsaicin EC20 potentiation. potentiation, % at 8.33 µM. 0.02% of 320,000 active. AID 540277; in the data active = potentiation above about 80%; inconclusive = between about 30% and that limit; note: 0% is about no effect
#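 Cells expressing TRPV1 were dye-loaded with Fluo-8 and read kinetically: 10 s baseline, 3 min after compound (agonist portion), then 2 min after EC20 capsaicin (allosteric enhancer portion). Calcium-bound dye fluorescence at 480/520 nm.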
# Active calls of the source: *; ? = inconclusive; nt = no result given; ! = not active in a repeat. Rows were chosen to be rich in hits. Some 4.2% of all compounds tested hit in one or more screens of this group.
SMILES,D1 antag,TRPV1 ag,D1 agonist,D1 potentiator,TRPV1 PAM
COc1ccc(OCC(=O)OCC(=O)NC2CC2)cc1,8,1,2,1,-8
CCC(CC)C(=O)Nc1ccc(-c2cn3cccnc3n2)cc1,-31*!,2,0,-4,6
O=C(Nc1ccc(C(F)(F)F)cc1)N1CCN(c2ccnc3cc(Cl)ccc23)CC1,-37*,-4,13,-14,2
Cc1ccc(CS(=O)(=O)Cc2ccc(C(=O)NCc3cccnc3)o2)cc1,-33*,-1,0,-1,-2
CCCOc1ccc(N2C(=O)CC(N3CCN(c4ccccc4F)CC3)C2=O)cc1 (stereo not given),3,1,0,0,-9
CC(C)(C)N=C1NC(=NC(C)(C)C)c2ccccc21,-41*,1,19,-2,13
CC(=O)N(C1=C(Cl)C(=O)c2ccccc2C1=O)C1CCCCC1,-35*,10,1,-15,4
Cc1cc(N2CCN(S(=O)(=O)c3ccccc3)CC2)c2ccccc2n1,-35*,10,11,-3,-9
Cc1ccc(C2(C)NC(=O)N(CC(=O)Nc3ccccc3N3CCCCC3)C2=O)cc1 (stereo not given),35,?,13,5,6
Cc1ccc(NC(=O)CNC(c2ccccc2)c2ccccc2)c(F)c1,5,?,7,-1,-9
COc1cc2[nH]c(=O)n(Cc3ccc(C(=O)N4CCN(c5cccc(C)c5C)CC4)cc3)c(=O)c2cc1OC,-7,nt,1,1,nt
CCCCC1CC(CSc2ncn[nH]2)OC1=O (stereo not given),-36*,-1,0,1,-2
COc1ccc(-c2csc(-c3c(N)c(C(=O)c4ccccc4)n4ccccc34)n2)cc1,-3,nt,0,-2,nt
CC(=O)c1ccc(N2CCN(c3ncnc4onc(-c5ccc(Cl)cc5)c34)CC2)cc1,2,nt,4,-1,nt
CCCCNc1nc(Oc2ccc(=O)n(-c3ccccc3)n2)nc(N(CC)CC)n1,-10,nt,3,1,nt
Clc1ccc(N/N=C/c2cccnc2)cc1,21,8,0,-1,-16
O=C(CCS(=O)(=O)c1ccc(Br)s1)Nc1cc(C(F)(F)F)cc(C(F)(F)F)c1,2,nt,9,0,nt
O=c1c(Cl)c2oc3ccccc3nc-2c2ccccc12,49,13,75*,0,17
CCCN(CCC)c1ccc(C2N=C(N)Nc3nc4ccccc4n32)cc1 (stereo not given),-5,nt,0,-6,nt
CCOc1ccccc1NC(=O)Nc1nnc(N(C)Cc2ccccc2)s1,-21,nt,-2,-1,nt
O=C(CSc1ncccn1)N/N=C/c1cccc(OC2CSC2)c1,-36*,2,11,-10,-2
O=S(=O)(NCC(c1cccs1)S(=O)(=O)c1ccccc1)c1ccc(F)cc1 (stereo not given),nt,nt,-4,-1,nt
C=CCNCCCCOc1cccc(Br)c1,-4,-8,32*,-1,5
Cc1cc(N2CCN(c3cccc(C(F)(F)F)c3)CC2)n2nc(-c3ccccc3C)nc2n1,10,nt,5,2,nt
Cc1ccc(-n2c(=S)[nH]c3nc4c(cc3c2=O)COC(C)(C)C4)cc1,-48*,-9,1,-10,16
SMILES,D1 antag,TRPV1 ag,D1 agonist,D1 potentiator,TRPV1 PAM
O=C(COc1ccccc1[N+](=O)[O-])N(C1CCCCC1)C1CCS(=O)(=O)C1 (stereo not given),15,0,3,-4,8
Cc1onc(-c2c(Cl)cccc2Cl)c1C(=O)c1ccc(F)cc1,4,2,5,0,7
COc1cc(Cl)c(C)cc1Nc1nc2ccccc2nc1NS(=O)(=O)c1ccccc1,12,nt,13,-2,nt
CCOc1ccc(CNC(=O)COc2cc(=O)n(C)c3ccccc23)cc1,13,nt,2,1,nt
COC(=O)c1cccc(NC(=S)NCc2ccc(Cl)cc2)c1,0,82*,35*,-6,6
COc1cc(O)oc1C=Nc1ccc(C(=O)O)cc1,-79*,-2,0,1,?
COC(=O)c1ccc(OC)c(CN2CCCN(Cc3cc(C)ccc3C)S2(=O)=O)c1,-6,18,6,-5,-11
Cc1cc(Cl)ccc1OC(C)C(=O)NCCCn1ccnc1 (stereo not given),-35*,8,7,-9,-12
O=C(Nc1ccccc1)c1cnc2ccccc2n1,-9,?,0,-4,-23
Cc1ccc(-c2onc(C)c2C)cc1S(=O)(=O)N1CCN(c2ccccc2F)CC1,8,nt,3,-2,nt
Cc1ccc(NC(=O)c2c(C)nn(-c3ccccc3)c2-n2cccc2)c(Cl)c1,-33*,nt,4,-3,nt
CCC(=Nc1ccccc1)C1=C(O)CC(C)(C)CC1=O,3,9,3,-3,105*
CCOC(=O)c1ccc(NC(=O)CC2C(=O)N(c3ccc(C)cc3)C(=O)N2C2CCCC2)cc1 (stereo not given),4,nt,5,-4,nt
CCCCn1c(=O)c(F)cn(Cc2ccc(OC)c([N+](=O)[O-])c2)c1=O,13,8,75*,-5,8
O=C1CC(c2ccc(Br)cc2)c2c(ccc3ccccc23)N1 (stereo not given),17,nt,2,3,nt
O=C(Nc1ccc([N+](=O)[O-])cc1)Nc1ccc2c(c1)OCCO2,-41*,5,39*,-14,-14
COc1ccc(-c2cc(C(F)(F)F)nc(SCC(=O)N3CCCCC3)n2)cc1OC,-14,nt,1,-2,nt
COc1ccc(OC)c(NC(=O)c2cnc(N3CCCCC3)c3ccccc23)c1,10,nt,1,-3,nt
CCOC(=O)c1sc2ncc([N+](=O)[O-])cc2c1N,2,8,3,0,-8
Cn1nc(C(=O)NCc2ccccc2Cl)c2c1-c1ccccc1SC2,-33*,nt,0,-1,nt
Cc1cc(=O)oc(C)c1C(=O)OCC(=O)c1ccccc1,-2,-3,5,-2,-9
Cc1ccc([N+](=O)[O-])c(OCCN2CCc3ccccc3C2)c1,-52*,8,2,-22,2
COCc1c(C(=O)N2CCN(CCOc3ccccc3)CC2)oc2ccccc12,-45*,4,5,nt,-15
CCCCNC(=O)CN1C(=O)NC2NC(=O)NC21 (stereo not given),-43*,-4,0,-7,-6
CCc1ccccc1OCCCCN1CCCCC1,-56*,0,4,-10,0
O=C(CN1C(=O)S/C(=C\C=C\c2ccccc2)C1=O)Nc1ccccc1C(=O)O,0,-3,0,-2,11
COc1ccc(Nc2ncnc3onc(-c4ccc(Cl)cc4)c23)cc1Cl,-9,nt,5,-1,nt

# Source: PubChem
